Screening results: PubChem, National Center for Advancing Translational Sciences (NCATS)
Most compounds without a hit are left out; they make up all but 4.3% or so of the library.
GLP-1R agonist: agonists of human GLP-1 receptor | HEK293 GLP-1R CRE-luciferase, luminescence, 4-6 h; cells express a hypersensitive GLP-1R form | P43220 | AID 624172 | 380,000 compounds, 0.007% hits | Potency, µM (series often up to 45.6 µM), for inactives: at the highest dose activation, usual class: activators; further: potency means the concentration at half of the fitted maximal effect; % of control where 0% means no effect
Target sequence (P43220 whole entry, looked up): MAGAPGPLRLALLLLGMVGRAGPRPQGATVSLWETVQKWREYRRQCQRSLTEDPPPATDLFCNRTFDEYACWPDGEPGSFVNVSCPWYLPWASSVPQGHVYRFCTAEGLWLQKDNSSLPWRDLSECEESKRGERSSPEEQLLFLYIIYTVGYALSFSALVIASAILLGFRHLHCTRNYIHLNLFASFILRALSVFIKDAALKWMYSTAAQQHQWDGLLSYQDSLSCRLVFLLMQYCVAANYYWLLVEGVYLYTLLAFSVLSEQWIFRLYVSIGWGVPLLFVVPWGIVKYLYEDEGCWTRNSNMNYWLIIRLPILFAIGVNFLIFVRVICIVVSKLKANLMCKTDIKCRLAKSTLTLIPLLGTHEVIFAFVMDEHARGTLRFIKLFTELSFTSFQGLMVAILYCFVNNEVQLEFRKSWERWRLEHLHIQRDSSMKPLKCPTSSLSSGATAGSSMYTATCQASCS
D3 antag: blocks the human D3 dopamine receptor. AID 652054. 360,000 compounds, 2.5% hits. D3R cells, DiscoveRx beta-arrestin luminescence, antagonist mode; stronger effect = lower value. max response, negative = inhibition, %; in the data active means max response below about -50%; inconclusive means no clear call, values can overlap the other calls; further: on the % scale 0 is the no-effect control and ±100 the full control effect
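Cells plated overnight at 1500 cells/well, then exposed to library compounds with dopamine controls for 90 minutes at 37 degrees C. DiscoveRx reagent added for 30–60 minutes at room temperature; luminescence read, quantitative HTS format.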
DRD3 agonist: D3 dopamine receptor (human) agonism. P35462. D3R DiscoveRx beta-arrestin cells, luminescence, 90 min. max activation, %. 410,000 compounds, 0.58% hits. AID 652048; in the data active means max activation above about 30%; further: 0% is about no effect
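Cells at 1500/well, incubated overnight, then treated with pinned compounds (dopamine as control) for 90 min at 37 degrees C. DiscoveRx reagent added for 30 - 60 minutes at room temperature; luminescence read.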
GLP-1R inv ag: acts as inverse agonist at human GLP-1 receptor | P43220 | Potency, µM (doses to about 38.3 µM), for inactives: top-dose activity change, negative = inhibition, actives largely listed as inhibitors | HEK293 GLP-1R CRE-luciferase, luminescence, 24 h; GLP-1R form is constitutively active | 410,000 compounds, 1.6% hits | AID 624417; further: potency means the concentration at half of the fitted maximal effect; on the % scale 0 is the no-effect control and ±100 the full control effect; nearly all actives have a fitted effect of over 55% in size
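Using stably transfected HEK293 (constitutively active GLP-1R, cAMP-luciferase reporter), compounds were incubated 24 hr and luciferase measured by luminescence.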
* hit, by the source's call; ? = inconclusive; . = no result given; ! = a repeat was not active. Unless noted, the call rests on the fitted dose curve; in most records, active means well fitted curve in the direction sought with a large enough effect; inconclusive means small, poorly fitted or top-dose-only effect, or another doubt; inactive means no such curve, though single readings can be large; an effect the other way counts as inactive or inconclusive.

SMILES	GLP-1R agonist	D3 antag	DRD3 agonist	GLP-1R inv ag
O=C1Nc2ccccc2/C1=N/c1sc2c(c1C(=O)NCCc1ccccc1)CCCC2	7%	-90*	-19	?
Cc1cccc2sc(N(CCN(C)C)C(=O)c3ccc4c(c3)OCCO4)nc12	.	.	-19	21%
CCCNC(=O)C1(C)CCN(C(=O)COc2ccc(Cl)cc2Cl)C1 (centres undefined)	6%	-26	-11	17%
COc1cccc(C(C(=O)NC2CCCC2)N(Cc2ccco2)C(=O)c2ccco2)c1OC (centres undefined)	-7%	-65*	0	0%
CCN1CCN(C/C(C)=C/c2ccccc2)CC1	-5%	?	-19	3%
Fc1ccccc1OCCCCN1CCCCC1	-2%	-81*	-19	19%
COC(=O)C1=C(C)N(C(C)C)C(=O)C1(NC(=O)c1ccccc1OC)C(F)(F)F (centres undefined)	.	.	-5	7%
O=C1NN(c2ccccc2)C(=O)/C1=C\c1ccccc1	10%	4	7	?
O=C(CN1CCCCCC1)Nc1cccc([N+](=O)[O-])c1	-6%	-83*	-7	-9%
O=C(c1ccccc1)c1ccc(N2CCN(C(=O)c3cccc(F)c3F)CC2)c(F)c1	2%	61	16	10µM*
COc1cc(/C=C/C(=O)OCC(=O)NC(=O)NC23CC4CC(CC(C4)C2)C3)ccc1OCC#N	9%	-53*	-7	?
Cc1ccc(CN2CCN(Cc3ccc4c(c3)OCCO4)CC2CCO)cc1 (centres undefined)	1%	-55*	-20	?
CCOC(=O)c1cnc2ccc(C)cc2c1Nc1ccc(N2CCOCC2)cc1	-11%	-59*	12	?
Cc1ccc(C)c(Cn2c(=O)c3c(nc4n3CCN4c3ccc(F)cc3)n(C)c2=O)c1	.	.	-5	-12%
CCCCOC(=O)Cn1nnc2sc(-c3ccccc3)cc2c1=O	.	.	7	12%
Cn1c(COc2ccccc2)nnc1SCCSc1nnc(COc2ccccc2)n1C	-3%	11	-1	6%
O=C1C=CC(=O)N1Cc1ccncc1	-1%	-8	9	1%
CC1CC2(C)Oc3ccccc3CC2C(C)C1CNCCCN(C)C (centres undefined)	-8%	?	-19	0.89µM*
N#CC(c1cccc(Cl)c1)c1ccc2c(C(F)(F)F)cc(C(F)(F)F)nc2n1 (centres undefined)	-24%	1	9	3.2µM*
O=C(N/C(=C\c1ccccc1)C(=O)N1CCCCC1)c1ccc(Br)o1	-4%	-11	-5	10µM*
CC(C)(C)C1(O)CC(C(F)(F)F)=NN1C(=O)Cc1ccc([N+](=O)[O-])cc1 (centres undefined)	18%	-3	8	10µM*
Cc1ccc(C)c(N/C(N)=N/c2nc(C)cc(C)n2)c1	-30%	-12	-4	8.9µM*
CS(=O)(=O)c1ccc(S(=O)CC(=O)OCc2ccccc2)c([N+](=O)[O-])c1 (centres undefined)	-3%	-90*	-29	?
Cc1ccc(/C=N/NC(=O)c2ccncc2)cc1	0%	?	-5	-5%
O=S(=O)(c1ccc(Cl)cc1)c1nc(-c2cccs2)oc1SCc1ccccc1F	.	.	7	10µM*
SMILES	GLP-1R agonist	D3 antag	DRD3 agonist	GLP-1R inv ag
COc1ccc(C(=O)NCC(c2ccc(N(C)C)cc2)N2CCc3ccccc32)cc1 (centres undefined)	.	.	5	10%
CN(CCc1ccccn1)S(=O)(=O)c1ccccc1F	16%	-24	2	0%
CC(C)(C)CC(C)(C)NC(=S)NC1CCN(Cc2ccccc2)CC1	-9%	?	-13	?
CCN(CC)S(=O)(=O)c1ccc(C)c(NC(=O)CNCc2ccccc2OC)c1	10%	-24	33*	?
CC(C)c1ccc(NC(=O)[C@H](Cc2c[nH]c3ccccc23)NC(=O)[C@@H]2Cc3ccccc3CN2)cc1	0%	0	-23	?
COc1ccc(NC(=O)C2(C)Cc3c(-c4cccc(NC(C)=O)c4)ccnc3O2)cn1 (centres undefined)	24%	9	-6	1.1µM*
O=C(NCCN1CCC(n2c(=O)[nH]c3ccccc32)CC1)c1ccccc1C(F)(F)F	0%	-77*	-13	-4%
O=C(c1cccs1)N1CCC(Cc2ccccc2)CC1	0%	?	4	?
Cc1cccc(C(=O)NCC(=O)OCc2cc(=O)n3nc(C4CC4)sc3n2)c1	.	.	-11	14%
COc1cccc2cc(-c3nc(Nc4cccc(C)c4)sc3C)c(=O)oc12	.	.	80*	12%
COc1ccc(-c2c3c(=O)n(C)c(=O)n(C)c3cn2-c2cccc(N)c2)cc1	.	.	5	9%
CCOC(=O)Cc1nnc(NC(=O)CSc2nc3ccccc3[nH]2)s1	-1%	-7	-2	14%
Cc1nc(NC(=O)c2ccco2)sc1-c1csc(Nc2ccc(Cl)cc2)n1	10%	57	52*	-21%
COc1ccc(N2CCN(Cc3nc4c(c(=O)[nH]c(=O)n4C)n3Cc3ccccc3F)CC2)cc1	.	.	-23	-7%
CCCn1c(-c2ccccc2)nc2c(=O)n(C)c(=O)[nH]c21	20%	-5	1	0%
O=C(NCCCN1CCCC1)[C@H](CSCc1ccccc1)N1Cc2ccccc2C1=O	4%	-60*	-16	?
COc1ccc(Cl)cc1NC(=O)CN(C)C1CCCCC1	11%	-20	0	?
C=C(C)[C@@H]1CC=C(CN2CCN(Cc3ccccc3)CC2)CC1	4%	-65*	-21	?
CC(=O)c1c(C)[nH]c(C(=O)NCCC2=CCCCC2)c1C	-1%	-57*	2	-9%
CCN(CC)S(=O)(=O)c1ccc(NCc2ccccn2)nc1	8%	3	-2	4%
O=C(CCCn1c(=O)c2sccc2n(Cc2cccc(Cl)c2)c1=O)NCc1ccc2c(c1)OCO2	.	.	-5	2%
O=C(CC1Sc2ccccc2NC1=O)NNc1cccc(Cl)c1Cl (centres undefined)	2%	4	-4	2µM*
O=C(Nc1ccccc1)/C(=C/c1cccc(Br)c1)NC(=O)c1ccco1	6%	-1	0	2%
CCCCNc1ccc(C(=O)OCCN(CC)CC)cc1	2%	.	-8	.
CN1CCN(CC(=O)Nc2nc3c(s2)CCCC3)CC1	-1%	0	-5	4%
COc1cc(NC(=O)CC[C@H]2O[C@@H](n3cnc4c(NC(=O)c5ccccc5)ncnc43)[C@H](O)[C@@H]2O)cc(OC)c1OC	-6%	-52*	-10	21%
CCC1CCCCN1CCCNC(=O)C1CCCN(c2nn3c(=O)cc(C)nc3s2)C1 (centres undefined)	3%	-2	-1	23%
CCN(CC)CCNc1cccc2sc3ccccc3c(=O)c12	4%	-28	-12	-18%
Cc1nc2n(c(=O)c1CCN1CCC(c3noc4cc(F)ccc34)CC1)CCC[C@H]2O	.	.	-30	.
O=C(NCCN1CCC(n2c(=O)[nH]c3ccccc32)CC1)c1cccc2c1-c1ccccc1C2=O	-4%	0	-14	-4%
